GLS inhibitor: inhibitors of human glutaminase (GLS) | GLS enzymatic activity, qHTS titration | Potency, µM (highest dose often 45.5 µM), usual class: inhibitors | 410,000 compounds, 0.21% hits
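hKGA in 45 mM KH2PO4 (pH 8.2), 0.02% Tween-20 with compound, then 1mM L-Glutamine (stock as added) plus glutamate oxidase/HRP/Amplex red coupling mix. Fluorescence read initially and after 30 min at RT; signal change reflects glutamate formation.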
BAZ2B inh: blocks human BAZ2B; Q9UIF8; AlphaScreen BAZ2B-H3K14Ac peptide displacement; Potency, µM (doses to about 114 µM), actives largely listed as inhibitors; 360,000 compounds, 4.4% hits; note: nearly all actives have a fitted effect of over 60% in size
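BAZ2B (50 nM) with biotin-H3(5-23)K14Ac peptide (50 nM) in PBS pH 7.4, 0.01% Tween-20, preformed 30 min, then compound 30 min at room temperature; top concentration 110uM. AlphaScreen streptavidin donor/nickel chelate acceptor beads (10 ug/mL final), 20 min dark, signal read.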
HP1b chromo inh: HP1-beta chromodomain-methylated histone interaction inhibition. Potency, µM (titrated, usually from 114 µM), actives largely listed as inhibitors. AlphaScreen HP1-beta / biotin-H3K9me3 peptide binding. 390,000 compounds, 0.56% hits. P83916; note: nearly all actives have a fitted effect of over 70% in size
Target sequence (P83916 whole entry, looked up): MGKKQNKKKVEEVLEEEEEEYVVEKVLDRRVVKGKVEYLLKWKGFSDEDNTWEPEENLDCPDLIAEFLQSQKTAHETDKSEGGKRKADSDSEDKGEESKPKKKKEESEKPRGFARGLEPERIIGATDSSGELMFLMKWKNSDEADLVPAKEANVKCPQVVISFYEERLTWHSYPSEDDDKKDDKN
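HP1-beta protein (50 nM final) preincubated 30 min at room temperature with biotinylated H3(1-18)K9me3 peptide (50 nM) in PBS pH 7.4, 0.01% Tween-20, then compound added for 30 min. AlphaScreen streptavidin donor/nickel chelate acceptor beads (10 ug/mL final), 30 min dark, luminescence read.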
G9a inh: blocks human histone lysine methyltransferase G9a; Potency, µM (titrated, usually from 102 µM), usual class: inhibitors; G9a H3K9 monomethylation, AlphaScreen, 2 h; Q96KQ7; 350,000 compounds, 8.8% hits; note: nearly all actives have a fitted effect of over 75% in size
Target sequence (Q96KQ7 913-1193 limits assumed): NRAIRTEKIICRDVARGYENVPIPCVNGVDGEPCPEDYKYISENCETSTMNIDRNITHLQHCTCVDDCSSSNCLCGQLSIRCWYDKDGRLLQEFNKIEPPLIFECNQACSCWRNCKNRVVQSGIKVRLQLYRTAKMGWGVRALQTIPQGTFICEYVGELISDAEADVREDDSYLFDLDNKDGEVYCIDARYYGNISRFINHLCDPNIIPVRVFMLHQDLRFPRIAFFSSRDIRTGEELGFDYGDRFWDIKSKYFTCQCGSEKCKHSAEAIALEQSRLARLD
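Signal arises when biotinylated H3K9 peptide, once monomethylated, bridges streptavidin donor and antibody-captured acceptor beads. Enzyme at 20 nM was preincubated 15 min with test compounds; peptide 500 nM and SAM 20 uM then reacted for 2 h.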
JMJD2A Tudor: blocks the human JMJD2A Tudor domain; 390,000 compounds, 4.4% hits; Potency, µM (doses to about 114 µM), most hits filed as inhibitors; O75164; AID 504339; AlphaScreen JMJD2A-Tudor / H3K4me3 peptide binding; note: nearly all actives have a fitted effect of over 50% in size
Of the large screens only hits and unclear results are named; the others gave an inactive call. Compounds with a hit are over-represented: about 10% of the library has one in this group of screens. Calls come from the whole dose curve; as a rule, active = well fitted curve in the direction sought with a large enough effect; inconclusive = small, poorly fitted or top-dose-only effect, or another doubt; inactive = no such curve, though single readings can be large; an effect the other way counts as inactive or inconclusive.

CCOC(=O)N1CCC(=NNc2nc(C)cc(=O)[nH]2)CC1	G9a inh 40µM
CCOC(=O)[C@]12CCC=C1N(Cc1ccc3c(c1)OCO3)C(=O)[C@H](CC(=O)N1CCC(c3ccccc3)CC1)C2	none (no result: BAZ2B inh, HP1b chromo inh, G9a inh, JMJD2A Tudor)
Cc1cc2c(c(=O)n1Cc1cccnc1)C(c1ccccc1)C(C#N)=C(N)O2 (centres undefined)	none
Cc1cccc(N2CCN(Cc3nc(-c4cccc(Oc5ccccc5)c4)oc3C)CC2)n1	BAZ2B inh inconclusive, HP1b chromo inh inconclusive, G9a inh 40µM, JMJD2A Tudor 45µM
C/C(=N\NC(=O)c1ccccc1Cl)c1ccccn1	BAZ2B inh 32µM, JMJD2A Tudor 56µM
Brc1ccc(-c2cn3nc4c(nc3n2)CCCC4)cc1	G9a inh inconclusive
Cn1c(-c2sc3ccccc3c2Cl)n[nH]c1=S	G9a inh inconclusive, JMJD2A Tudor 22µM
COc1ccc(C2c3[nH]c4ccccc4c3CCN2C(=O)c2cn3ccccc3n2)c(F)c1 (centres undefined)	BAZ2B inh 22µM, JMJD2A Tudor inconclusive (no result: G9a inh)
O=S(=O)(c1cccc(C(F)(F)F)c1)N1CCC(c2cc(-c3cccc4ccccc34)n[nH]2)CC1	BAZ2B inh inconclusive, JMJD2A Tudor 39.8µM
O=c1[nH]c(CN2CCN(c3ccc(F)cc3)CC2)nc2ccccc12	none
O=C(Cc1ccc(S(=O)(=O)N2CCCCC2)s1)Nc1ccc(F)c(F)c1	none
Cc1ccc(S(=O)(=O)NNC(=O)c2cc(C)c(C)cc2N)cc1	none (no result: BAZ2B inh, G9a inh)
S=C(Nc1ccc2nsnc2c1)N1CCCCC1	GLS inhibitor inconclusive, G9a inh 15.8µM
O=C(CSc1ncn[nH]1)NC1CC2CCC1C2 (centres undefined)	none
CCOC(=O)C(=CNNc1c(C)csc1C(=O)OC)C(=O)OCC	G9a inh 8.9µM
CC(C)c1ccc(N(C(=O)c2csnn2)C(C(=O)NC2CCCC2)c2ccncc2)cc1 (centres undefined)	none
CCNc1nnc(CSc2nc3ccccc3s2)s1	G9a inh 4.5µM
COc1ccccc1N1CCN(C(=O)c2ccc3c(c2)NC(=O)C(CSCc2ccccc2C)N3)CC1 (centres undefined)	BAZ2B inh 50µM, G9a inh inconclusive (no result: GLS inhibitor, HP1b chromo inh, JMJD2A Tudor)
O=C(COC(=O)c1ccccc1F)NNC(=O)c1ccccc1	none
CSCC[C@H](NC(=O)[C@@H]1Cc2ccccc2CN1)C(=O)Nc1ccc2c(c1)OCCO2	BAZ2B inh inconclusive, G9a inh 50.1µM
COc1ccc(-n2nnnc2SCC(=O)c2ccc(O)c(O)c2)cc1	BAZ2B inh inconclusive, HP1b chromo inh inconclusive, G9a inh inconclusive, JMJD2A Tudor inconclusive
CCN(CC)c1ccc(/C=C2\C(=O)c3ccc(C(=O)O)cc3C2=O)cc1	GLS inhibitor inconclusive, BAZ2B inh 14µM, HP1b chromo inh 40µM, G9a inh 11µM, JMJD2A Tudor 45µM
CCOC(=O)C1CCN(Cc2cc(C(C)C)c(O)c(C(C)C)c2)CC1	GLS inhibitor inconclusive
CS(=O)(=O)NCCNc1ccc(Cl)cc1[N+](=O)[O-]	G9a inh inconclusive
CC(C)NC(=O)CSc1nnc(-c2ccc(C(C)(C)C)cc2)n1C	HP1b chromo inh inconclusive, G9a inh inconclusive
Cc1cccnc1NC(=O)CCCc1c[nH]c2ccccc12	BAZ2B inh inconclusive
O=C(c1ccc2c(=O)n(CC3CCCO3)c(=S)[nH]c2c1)N1CCN(c2ccccc2)CC1 (centres undefined)	none
N[C@@H](Cc1ccccc1)c1nnc2sc(SCc3ccccc3)nn12	BAZ2B inh inconclusive, G9a inh 7.1µM, JMJD2A Tudor inconclusive
CCn1cc([N+](=O)[O-])c(C(=O)N2N=C(c3ccc(O)c(OC)c3)CC2c2ccccc2O)n1 (centres undefined)	G9a inh 40µM
Cc1nnc(-c2ccc(N3CCOCC3)c([N+](=O)[O-])c2)o1	none
CCCCn1c(SCC(=O)OCC)nc2c1c(=O)[nH]c(=O)n2C	G9a inh 10µM
CCOC(=O)N1CCc2c(sc(NCc3ccc(OCC)cc3)c2C(=O)Nc2ccc(OC)cc2OC)C1	G9a inh 7.94µM, JMJD2A Tudor inconclusive
O=C(NCCc1ccccc1)C1CCN(S(=O)(=O)N2CCCCCC2)CC1	none
O=C(N=C1SC2CS(=O)(=O)CC2N1c1ccc(Cl)cc1Cl)C1CC1 (centres undefined)	G9a inh 79µM
CC(C)(C)NC(=O)Cn1nnc(-c2cccs2)n1	none
COC(=O)COc1cc(OCC(=O)OC)c2c(C)c(Cl)c(=O)oc2c1	G9a inh 10µM
Cn1c(C(=O)N[C@@H](C(=O)O)c2ccccc2)cc2cc(Cl)ccc21	GLS inhibitor inconclusive
CCN(Cc1ccccc1)c1ccc(/C=N/NS(=O)(=O)c2ccc(C)c([N+](=O)[O-])c2)cc1	BAZ2B inh inconclusive, HP1b chromo inh inconclusive, G9a inh 8.9µM, JMJD2A Tudor inconclusive
O=C(C1CCCN(S(=O)(=O)c2ccc(Br)s2)C1)N1CCCCCC1 (centres undefined)	none
COc1ccc(OC)c(Cc2nnc(CCC(=O)NC3CCCCC3)o2)c1	none
O=C(CCCc1c[nH]c2ccccc12)Nc1ncccc1O	BAZ2B inh 56µM
CN(C)c1ccc(C(=O)N2CCN(C(=O)C3CCCO3)CC2)cc1 (centres undefined)	none (no result: BAZ2B inh, G9a inh)
CN(C)NC(=S)Nc1cccc(C(F)(F)F)c1	none (no result: G9a inh)
COc1cc2[nH]c(=S)n(C3CCCC3)c(=O)c2cc1OC	none
CCN(Cc1ccncc1)Cc1cn[nH]c1-c1ccc(OC)cc1F	G9a inh 50µM
CCN(CCCNC(=O)CN1N=C(c2ccccc2)CCC1=O)c1cccc(C)c1	BAZ2B inh inconclusive, HP1b chromo inh inconclusive, G9a inh 14µM, JMJD2A Tudor inconclusive
CC(C)Oc1ccc(C(=O)N/N=C/c2ccc(-c3ccc(S(=O)(=O)Nc4ncccn4)cc3)o2)cc1	BAZ2B inh inconclusive, G9a inh 50µM, JMJD2A Tudor inconclusive
COC(=O)c1nn(-c2ccc(OC)cc2)c(=O)cc1NN	G9a inh 44.7µM
Cc1nn(C)c(C(=O)Sc2cccc(Cl)c2)c1[N+](=O)[O-]	G9a inh inconclusive
O=C(N=Nc1ccc(NOC(=O)c2ccccc2Br)cc1)c1ccccc1O	BAZ2B inh 7.9µM, G9a inh 25µM (no result: GLS inhibitor, HP1b chromo inh, JMJD2A Tudor)
CCN(CC)S(=O)(=O)c1ccc(OC)c(NC(=O)c2ccc(=O)[nH]c2)c1	none
CC(C)c1ccc(OCc2ccc(C(=O)O)o2)cc1	BAZ2B inh 79µM, G9a inh inconclusive
O=C(NC(=S)Nc1ccc2c(c1)OCCO2)c1cccc2ccccc12	BAZ2B inh inconclusive, G9a inh 40µM, JMJD2A Tudor inconclusive
O=C(CSc1n[nH]c(-c2ccncc2)n1)Nc1ccc(F)cc1	none
CC1Cn2c(nnc2-c2cccc(N)c2)S1 (centres undefined)	none
CCSc1nc(N)c2c3c(sc2n1)CN(C)CC3	G9a inh 45µM (no result: GLS inhibitor, HP1b chromo inh, JMJD2A Tudor)
O=C(CCN1CCOCC1)N/N=C/c1cc([N+](=O)[O-])ccc1OC(F)F	none
CCCOC(=O)C[N+](C)(C)CCOC1CC2CCC1(C)C2(C)C (centres undefined)	none
O=C(N/N=C/c1sc2ccccc2c1O)c1ccccc1	BAZ2B inh inconclusive, G9a inh inconclusive, JMJD2A Tudor inconclusive
O=C(Nc1ccc2c(c1)OCO2)C1CCN(Cc2cc3c(cc2O)OCO3)CC1	HP1b chromo inh inconclusive, G9a inh 32µM, JMJD2A Tudor inconclusive

Compound activity: PubChem BioAssay, National Center for Advancing Translational Sciences (NCATS)
